The values that follow come from PubChem BioAssay.

One assay concerns the target Albumin (Bos taurus) (UniProt P02769). Briefly: compounds binding labelled BSA control protein – biochemical, small-molecule microarray, Alexa647 label, 635/667 nm fluorescence, artefact control for SMM control protein annotation, profiling panel (AID 1118).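 Further: score merges 667 nm emission intensity and signal-to-noise per printed compound spot.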 As to conditions: BSA-A647 binding, fluorescence 635 nm, higher = more signal.
A short description of assay [1]: probe aXIP binding to arrayed compounds – biochemical, NeuroSMM set, 635/667 nm fluorescence, primary screen (AID 1119).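 Further: probe is the protein aXip251-270 applied at 1 µg/mL to compound-printed slides; binding of probe to printed compounds measured as 667 nm fluorescence plus signal to noise.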 As to conditions: small-molecule microarray, higher = more signal, called active from +8 up or from −8 down.
Assay [2] in a line: probe aNOTCH3 binding on compound microarray – biochemical, small-molecule microarray, 635/667 nm fluorescence, primary screen (AID 1120).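 Further: probe is a biotin-tagged antibody raised against NOTCH3 rather than NOTCH3 protein; score merges spot fluorescence near 667 nm with spot signal to noise.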 As to conditions: higher = more signal.
Assay [3] can be described thus: probe aNOTCH2 binding on compound microarray – biochemical, small-molecule microarray, 635/667 nm fluorescence, primary screen (AID 1121).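 Further: score merges feature fluorescence read at 667 nm with its signal to noise.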 As to conditions: higher = more signal.
Assay [4] concerns the target Carbonic anhydrase 2 (Homo sapiens) (UniProt P00918). Nature of the assay: compounds binding carbonic anhydrase 2 – biochemical, small-molecule microarray, Alexa647-labelled CAII, profiling panel (AID 1122). As to conditions: CAII-A647 binding fluorescence, higher = more signal.
A short description of assay [5]: COS7 lysate on small-molecule microarray, probe aHis, 635 nm (AID 1123).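 Further: z-score combines 667nm fluorescence intensity with signal-to-noise per printed compound spot.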 As to conditions: COS7 cell lysate, fluorescence, higher = more signal.
Assay [6] in a line: probe aLAP1 signal on lysate-treated microarray – cell lysate, small-molecule microarray, COS7 lysate, primary screen (AID 1124).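 Further: lysate comes from COS7 cells expressing LAP1 and is applied at 0.3 µg/mL; score merges spot fluorescence near 667 nm with signal-to-noise over triplicate slides.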 As to conditions: probe aLAP1, fluorescence, higher = more signal.
Another assay has as its system Sam68 (KHDRBS1). Briefly: compounds binding KHDRBS1 protein – biochemical, small-molecule microarray, 635 nm fluorescence, primary screen (AID 1125).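 Further: score merges 667 nm channel intensity with signal to noise over triplicate slides.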 As to conditions: higher = more signal.
Assay [7] deals with Chordin-like protein 2 (CHRDL2). Briefly: compounds binding chordin-like 2 – biochemical, small-molecule microarray, 635 nm fluorescence, primary screen (AID 1126).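 Further: printed compound slides probed with Chrdl2 protein at 4 µg/mL for 1 h at 4 C; score merges 667 nm emission intensity with signal to noise over three replicate slides.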 As to conditions: fluorescence 635 nm, higher = more signal.
The target of assay [8] is Concanavalin-A (Canavalia ensiformis) (UniProt P02866). Briefly: compounds binding concanavalin A lectin – biochemical, small-molecule microarray, Alexa647 label, 635 nm, artefact control for SMM control protein annotation, primary screen (AID 1127).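 Further: z combines 667 nm emission intensity with signal-to-noise across three replicate slides.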 To be noted: ConA-A647 binding fluorescence, higher = more signal.
Sequence of Concanavalin-A (Canavalia ensiformis) (P02866 whole entry, looked up): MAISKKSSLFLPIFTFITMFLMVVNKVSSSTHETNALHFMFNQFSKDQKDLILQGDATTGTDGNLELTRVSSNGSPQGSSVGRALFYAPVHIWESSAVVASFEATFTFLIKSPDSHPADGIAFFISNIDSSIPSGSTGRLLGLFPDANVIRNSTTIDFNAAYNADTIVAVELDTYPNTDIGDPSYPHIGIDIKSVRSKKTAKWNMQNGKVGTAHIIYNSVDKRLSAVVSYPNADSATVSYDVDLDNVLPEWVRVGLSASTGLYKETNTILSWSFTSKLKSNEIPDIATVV
The nature of assay [9]: compounds binding Alexa647 anti-His antibody – biochemical, small-molecule microarray, 635 nm fluorescence, artefact control for SMM control protein annotation, primary screen (AID 1128).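 Further: score merges feature fluorescence with signal-to-noise for each printed compound spot.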 To be noted: higher = more signal.
The subject of assay [10] is Human papillomavirus type 1a E7 protein (residues 1-88). Nature of the assay: HPV1a E7 small-molecule binders, primary screen, biochemical, small-molecule microarray, residues 1-88, 635 nm (AID 1129). As to conditions: small-molecule microarray binding, fluorescence 635 nm; higher = more signal.
In assay [11] the target is Focal adhesion kinase 1 (Homo sapiens) (UniProt Q05397). Nature of the assay: PTK2 protein binding on printed compound slides – biochemical, small-molecule microarray, 635/667 nm fluorescence, BSA, DTT, primary screen (AID 1130).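 Further: composite of spot emission at 667 nm and signal to noise over triplicate slides.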 To be noted: 635 nm fluorescence, higher = more signal.
Sequence of Focal adhesion kinase 1 (Homo sapiens) (Q05397 whole entry, looked up): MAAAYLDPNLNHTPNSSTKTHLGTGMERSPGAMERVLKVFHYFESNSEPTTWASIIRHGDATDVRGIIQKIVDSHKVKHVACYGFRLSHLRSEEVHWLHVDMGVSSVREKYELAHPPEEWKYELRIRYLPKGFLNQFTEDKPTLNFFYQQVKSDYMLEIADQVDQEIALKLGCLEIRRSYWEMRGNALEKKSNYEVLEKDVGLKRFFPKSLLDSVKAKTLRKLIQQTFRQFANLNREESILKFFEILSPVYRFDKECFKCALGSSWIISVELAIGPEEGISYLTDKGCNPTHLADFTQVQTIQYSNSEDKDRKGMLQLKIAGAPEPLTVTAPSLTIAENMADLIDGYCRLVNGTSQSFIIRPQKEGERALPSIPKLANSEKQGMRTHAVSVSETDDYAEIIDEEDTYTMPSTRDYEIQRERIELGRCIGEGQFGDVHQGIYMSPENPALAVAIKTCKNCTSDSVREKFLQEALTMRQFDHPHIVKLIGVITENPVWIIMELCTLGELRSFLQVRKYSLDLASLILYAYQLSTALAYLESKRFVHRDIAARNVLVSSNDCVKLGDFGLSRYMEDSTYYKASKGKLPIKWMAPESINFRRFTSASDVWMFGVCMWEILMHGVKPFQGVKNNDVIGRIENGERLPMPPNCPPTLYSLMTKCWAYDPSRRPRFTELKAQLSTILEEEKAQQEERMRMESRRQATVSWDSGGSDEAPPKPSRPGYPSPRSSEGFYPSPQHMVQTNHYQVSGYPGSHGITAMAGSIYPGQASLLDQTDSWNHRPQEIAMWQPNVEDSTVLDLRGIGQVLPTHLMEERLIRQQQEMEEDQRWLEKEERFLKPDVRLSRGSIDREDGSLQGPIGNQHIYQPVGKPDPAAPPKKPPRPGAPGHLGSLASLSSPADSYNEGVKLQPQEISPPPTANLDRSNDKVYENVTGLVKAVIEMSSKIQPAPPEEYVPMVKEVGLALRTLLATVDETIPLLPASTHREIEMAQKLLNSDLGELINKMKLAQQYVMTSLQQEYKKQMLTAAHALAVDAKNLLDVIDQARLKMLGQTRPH
Assay [12] concerns Fibrinogen (Alexa647-labelled). Briefly: Alexa647-fibrinogen binding to printed small molecules – biochemical, small-molecule microarray, 635/667 nm fluorescence, artefact control for SMM control-protein annotation, profiling panel (AID 1131).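 Further: z-score merges 667 nm fluorescence with per-spot signal-to-noise over triplicate slides.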 As to conditions: fibrinogen-A647 binding fluorescence, higher = more signal.
Assay [13] deals with Follistatin (Homo sapiens) (UniProt P19883). Briefly: FST protein binding to printed compounds – biochemical, small-molecule microarray, 635/667 nm fluorescence, primary screen (AID 1132). As to conditions: 635 nm fluorescence, higher = more signal.
Sequence of Follistatin (Homo sapiens) (P19883 whole entry, looked up): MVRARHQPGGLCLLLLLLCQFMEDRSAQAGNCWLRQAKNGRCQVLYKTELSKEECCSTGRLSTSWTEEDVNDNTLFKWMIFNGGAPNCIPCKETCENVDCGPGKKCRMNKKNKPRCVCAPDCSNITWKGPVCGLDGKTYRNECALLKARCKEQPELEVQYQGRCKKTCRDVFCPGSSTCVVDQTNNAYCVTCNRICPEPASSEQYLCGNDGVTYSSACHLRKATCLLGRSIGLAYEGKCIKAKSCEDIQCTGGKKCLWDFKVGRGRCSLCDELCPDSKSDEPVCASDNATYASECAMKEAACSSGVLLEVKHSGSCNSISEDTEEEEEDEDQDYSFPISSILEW
In assay [14] the target is Fibroblast growth factor 2 (Homo sapiens) (UniProt P09038). Briefly: basic fibroblast growth factor binding to printed compounds – biochemical, small-molecule microarray, 635/667 nm fluorescence, primary screen (AID 1133). As to conditions: FGF2, fluorescence 635/667, higher = more signal.
Sequence of Fibroblast growth factor 2 (Homo sapiens) (P09038 whole entry, looked up): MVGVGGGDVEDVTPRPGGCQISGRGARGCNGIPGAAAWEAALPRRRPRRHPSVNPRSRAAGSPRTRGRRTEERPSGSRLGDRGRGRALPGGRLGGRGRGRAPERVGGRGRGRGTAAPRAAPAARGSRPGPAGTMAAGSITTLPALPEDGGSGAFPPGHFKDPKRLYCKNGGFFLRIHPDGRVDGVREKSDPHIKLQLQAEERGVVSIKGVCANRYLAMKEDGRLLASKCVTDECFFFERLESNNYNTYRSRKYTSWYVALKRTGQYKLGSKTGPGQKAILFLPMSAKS
A short description of assay [15]: JC-1 mitochondrial potential readout, lung cancer cells – cell-based, A549, JC-1 fluorescence, basal, 24 h, 100 nL, profiling panel (AID 1138).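 Further: A549 lung adenocarcinoma cells under basal conditions with no added stimulus; test concentration not given here.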 To be noted: higher = more signal.
In a further assay the test system is Lefty1. Nature of the assay: Lefty1 protein binding to printed compounds – biochemical, small-molecule microarray, 635/667 nm fluorescence, primary screen (AID 1139). To be noted: fluorescence 635/667, higher = more signal.
Assay [16] relates to wheat germ agglutinin (Triticum aestivum), Alexa647-labelled. Nature of the assay: Alexa647-WGA lectin binding to printed small molecules – biochemical, small-molecule microarray, 635/667 nm fluorescence, artefact control for SMM control-protein annotation, profiling panel (AID 1140).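 Further: score merges 667 nm feature emission with signal to noise over triplicate slides.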 As to conditions: WGA-A647 binding, 635 nm fluorescence, higher = more signal.
Assay [17] concerns the target Luciferin 4-monooxygenase (Photinus pyralis) (UniProt P08659). Nature of the assay: inhibition of purified Photinus pyralis luciferase – biochemical, luminescence, purified enzyme, 2006 set, primary screen (AID 1141).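 Further: cell-free assay with purified firefly luciferase at 100 ng per well in PBS; test concentration not given here.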 To be noted: purified firefly luciferase, SteadyGlo luminescence, 30 min; higher = more signal, called active from +8 up or from −8 down.

Calls of active or inactive are those of the source.

Sequence of Albumin (Bos taurus) (P02769 whole entry, looked up): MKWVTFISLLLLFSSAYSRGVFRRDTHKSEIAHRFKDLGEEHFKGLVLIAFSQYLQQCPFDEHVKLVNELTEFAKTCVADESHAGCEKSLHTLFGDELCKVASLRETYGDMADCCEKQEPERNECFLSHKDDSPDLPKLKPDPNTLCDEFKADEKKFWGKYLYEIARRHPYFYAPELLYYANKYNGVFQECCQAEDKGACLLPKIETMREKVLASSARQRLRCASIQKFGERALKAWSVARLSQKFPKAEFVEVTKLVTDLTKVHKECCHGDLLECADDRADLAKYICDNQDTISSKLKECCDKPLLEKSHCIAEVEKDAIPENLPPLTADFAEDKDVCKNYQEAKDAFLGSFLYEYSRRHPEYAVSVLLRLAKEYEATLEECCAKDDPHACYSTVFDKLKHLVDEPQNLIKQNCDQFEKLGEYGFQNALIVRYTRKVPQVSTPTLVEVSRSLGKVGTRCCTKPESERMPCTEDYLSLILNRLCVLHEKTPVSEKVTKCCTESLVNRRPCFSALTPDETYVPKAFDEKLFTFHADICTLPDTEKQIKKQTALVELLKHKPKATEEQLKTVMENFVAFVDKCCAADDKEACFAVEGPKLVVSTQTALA
Sequence of Luciferin 4-monooxygenase (Photinus pyralis) (P08659 whole entry, looked up): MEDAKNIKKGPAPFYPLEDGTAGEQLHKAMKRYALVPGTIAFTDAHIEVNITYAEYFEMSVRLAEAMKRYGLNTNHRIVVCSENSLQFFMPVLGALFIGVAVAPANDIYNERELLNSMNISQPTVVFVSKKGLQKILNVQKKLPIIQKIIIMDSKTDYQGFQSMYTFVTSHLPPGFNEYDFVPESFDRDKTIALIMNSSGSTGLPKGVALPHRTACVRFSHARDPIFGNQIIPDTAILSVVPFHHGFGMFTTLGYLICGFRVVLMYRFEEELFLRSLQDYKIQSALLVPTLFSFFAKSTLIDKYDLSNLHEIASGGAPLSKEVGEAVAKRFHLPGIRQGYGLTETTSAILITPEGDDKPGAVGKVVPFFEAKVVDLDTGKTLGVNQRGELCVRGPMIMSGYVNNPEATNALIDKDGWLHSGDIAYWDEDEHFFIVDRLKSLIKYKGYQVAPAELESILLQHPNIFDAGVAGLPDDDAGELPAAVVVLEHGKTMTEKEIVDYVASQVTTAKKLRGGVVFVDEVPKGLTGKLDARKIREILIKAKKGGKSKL

In the case of `CCOC(=O)C[C@H]1[C@H](OC(=O)c2cc3ccccc3oc2=O)[C@@H](NC(=O)C2CCCCC2)c2cc(OCCCO)ccc2N1C(=O)c1ccc2ccccc2n1`, the composite z-score with Albumin (Bos taurus) is 0.596; in assay [2] it was -0.0311; in assay [3], -0.115; in [4], 0.0744; in assay [5], 0.801; in assay [6], -0.108. Further, the composite z-score with Sam68 (KHDRBS1) came out at 1.06; in assay [7], 0.544; in assay [8], 0.953; in [9], 0.0957; in assay [10] it was 0.791; in assay [11], 2.65. Moreover, the composite z-score in assay [12] was 0.443; in assay [13] it was 1.13; in assay [14], 0.324; with Lefty1 it was 0.522; in assay [16], 0.755. Moreover, the composite Z-score in assay [1] is -0.0789 (inactive). The z-score is 0.539 in assay [15] and 0.777 (inactive) in [17].

In the case of `COCCOC(=O)N1C(=O)[C@@]2(c3cc(C#CC4(O)CCCCCC4)ccc31)[C@H](C(=O)N1CCCCCCC1)[C@H]1C(=O)O[C@H](c3ccccc3)[C@H](c3ccccc3)N1[C@@H]2c1ccc(O)cc1`, the composite z-score was -0.653 with Albumin (Bos taurus); 0.885 in assay [2]; 0.337 in assay [3]; 0.485 in [4]; 2.62 in assay [5]; -0.139 in [6]. Also, the composite z-score is 1.3 in the assay on Sam68 (KHDRBS1); 0.519 in assay [7]; 1.08 in [8]; 1.25 in [9]; 1.22 in assay [10]; 0.646 in assay [11]. The composite z-score in [12] was 0.72; in assay [13], 1.48; in [14], 0.536; in the assay on Lefty1, 1.08; in [16], 1.38. In addition, in assay [1], the composite Z-score was 0.108 (inactive). For the same compound, the z-score is 0.208 in assay [15] and -1.27 (inactive) in assay [17].

`C=CCC1=C[C@H]2[C@H]([C@@H]3C=C[C@]2(CC=C)C(=O)[C@]32CO2)[C@@]2(CO2)C1=O`: the composite z-score with Albumin (Bos taurus) was -0.44; in assay [2], 0.519; in assay [3] it was 0.082; in assay [4], -0.262; in assay [5], 0.104; in [6] it was -0.0222. The composite z-score is -0.56 in the assay on Sam68 (KHDRBS1); 1.54 in assay [7]; -1 in assay [8]; -0.131 in assay [9]; -1.2 in [10]; -0.263 in assay [11]. Also, the composite z-score in [12] was -0.571; in assay [13], 1.45; in assay [14] it was 1.45; with Lefty1, 1.58; in assay [16], -0.0818. In addition, the composite Z-score in assay [1] was 0.528 (inactive). The z-score in assay [15] is 1.84; in [17], -1.01 (inactive).

In the case of `C=CCN1C(=O)[C@@]2(O[C@@H](CCn3cc([C@H](O)c4ccccc4)nn3)[C@H]([Si](C)(C)c3ccc(OC)cc3)[C@H]2C)c2cc(N3CCOC3=O)ccc21`, the composite z-score with Albumin (Bos taurus) is 0.0865; in assay [2] it was -0.0932; in assay [3], -0.0666; in assay [4] it was 0.614; in assay [5] it was 1.02; in assay [6], 0.0741. The composite z-score with Sam68 (KHDRBS1) was 1.11; in assay [7] it was -0.0548; in assay [8], -0.559; in assay [9], 1.34; in assay [10], 1.16; in assay [11], 0.533. Also, the composite z-score in assay [12] is -0.285; in assay [13], 0.0302; in assay [14], 0.0085; in the assay on Lefty1, -0.192; in assay [16], -0.605. The composite Z-score in assay [1] is 0.146 (inactive). Also, the results for the z-score in [15] and in [17] were 0.899 and -0.731 (inactive), respectively.

With `C=C(CCCC)/C(=C/C[C@@H](OC(=O)c1ccncc1)c1cccc(OCCO)c1)c1cc(C(=O)OC)ccc1OC`, the composite z-score in the assay with Albumin (Bos taurus) is 0.6; in assay [2], 0.0893; in assay [3], -0.0974; in assay [4], 0.57; in assay [5] it was 2.84; in [6], 1.05. The composite z-score in the assay on Sam68 (KHDRBS1) amounted to 1.19; in assay [7] it was 0.287; in [8], 1.11; in assay [9], 0.541; in [10], 1.17; in assay [11], 0.0708. Further, the composite z-score came to 0.939 in assay [12]; 1.12 in assay [13]; 0.627 in assay [14]; 0.959 in the assay with Lefty1; 1.09 in assay [16]. For the same compound, the composite Z-score in assay [1] is -0.259 (inactive). In addition, the z-score in assay [15] was 4.97; in assay [17], -2.22 (inactive).
